Rows were chosen to be rich in hits. Some 3.8% of all compounds tested hit in one or more screens of this group.
Mdm2 MdmX PPI – human Mdm2/MdmX binding inhibition. SaOS-2 split-luciferase Mdm2/MdmX complementation, luminescence. actives 3% (n = 330,000). inhibition, % at 8 µM. AID 485346;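 active means inhibition of at least 50% at 8 µM in the primary screen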
Jurkat NFkB inh – inhibitors of the PMA/ionomycin-induced NF-kB reporter in Jurkat cells | actives 0.53% (n = 330,000) | PMA/ionomycin-induced NF-kB luciferase reporter, luminescence | inhibition, % at 4 µM; in the data active means inhibition above about 50%
Gli-Sufu antag – antagonists of Gli-Sufu signaling | Sufu-KO-LIGHT fibroblasts, Gli luciferase reporter luminescence | inhibition, % at 5 µM | actives 0.74% (n = 340,000);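 active means inhibition above about 55%, limit read from the data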
Shn3 inh set2 – inhibitors of Schnurri-3 3'UTR reporter in osteoblasts. Clone20 osteoblast Shn3 3'UTR firefly luciferase, 24 h. inhibition, % at 12.5 µM. actives 0.52% (n = 360,000). AID 588674;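 active means mean inhibition of at least 75% with every replicate also reaching 75%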
697 NFkB inh – inhibitors of the PMA/ionomycin-induced NF-kB reporter in 697 B cells | 697 B-cell NF-kB luciferase reporter, 16 h | inhibition, % at 4 µM | actives 0.33% (n = 330,000); in the data active means inhibition above about 35%
Jurkat NFkB conf – lowers PMA/ionomycin-induced NF-kB signal in Jurkat cells. shares compounds with Jurkat NFkB inh. Jurkat NF-kB luciferase, 16 h. inhibition, % at 4 µM. actives 27% (n = 2,700). AID 435020;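 active means inhibition reaching about 45% at 4 µM in either replicate, limit read from the data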
697 NFkB conf – lowers PMA/ionomycin-induced NF-kB signal in 697 B cells; 697 B-cell NF-kB luciferase, 16 h; shares compounds with 697 NFkB inh; inhibition, % at 4 µM; actives 35% (n = 2,000); in the data active means inhibition mostly above about 28%, no sharp cut-off; inactive means mostly below about 22%
Mdm2-MdmX conf – confirmation of human Mdm2/MdmX interaction inhibitors | shares compounds with Mdm2 MdmX PPI | Mdm2-MdmX binding, luminescent assay | inhibition, % at 8 µM | actives 55% (n = 10,000) | AID 489028; in the data active means inhibition above about 40%
Full FLuc ctr – inhibits full-length luciferase, flagging false Mdm2/MdmX hits | shares compounds with Mdm2 MdmX PPI | SaOS-2 full-length luciferase counterscreen, luminescence | inhibition, % at 8 µM | actives 77% (n = 6,200);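 active means mean inhibition at 8 µM reaching about 37%, which flags the compound as non-specific, limit read from the data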;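 further: p53-null SaOS-2 cells with luciferase driven by a doxycycline-inducible promoter; compound on cells about two nights before reading with doxycycline added after day one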
Gli-Sufu confirm – Gli-SUFU antagonism confirmation, single concentration. shares compounds with Gli-Sufu antag. Sufu-KO-LIGHT cells, Gli luciferase reporter, luminescence. inhibition, % at 5 µM. actives 40% (n = 2,500). AID 602428;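 active means mean inhibition at 5 µM reaching about 45%, limit read from the data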
Gli cytotox – cytotoxic in Gli-SUFU antagonist counter-screen; cytotoxicity, % at 5 µM; actives 32% (n = 2,500); Sufu-KO-LIGHT cells cytotoxicity, ATP luminescence; shares compounds with Gli-Sufu antag;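 active means mean cytotoxicity at 5 µM above about 25%, limit read from the data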;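 further: cells exposed to compound overnight for roughly 16 to 18 hours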
Wnt3a counter – counter-screen for Gli-SUFU antagonists: Wnt3a reporter inhibition. shares compounds with Gli-Sufu antag. Wnt-LIGHT cells, Wnt3a-driven luciferase reporter, luminescence. inhibition, % at 6.25 µM. actives 20% (n = 2,500);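 active means mean inhibition above about 25%, limit read from the data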
Each line names hits and unclear results; the compound was inactive in the other large screens (follow-up assays come after a bar, where shown).

O=S(=O)(c1cc(F)ccc1F)N1CCN(c2ncnc3ccccc23)CC1	Jurkat NFkB inh 60, Gli-Sufu antag 59, Shn3 inh set2 88 | Jurkat NFkB conf 58 | Gli-Sufu confirm 63 | Gli cytotox 58 | Wnt3a counter inactive
CCN(CC)S(=O)(=O)c1ccc(N/N=C/c2ccc(O)cc2O)nc1	Mdm2 MdmX PPI 64.8, Jurkat NFkB inh 50.6, Gli-Sufu antag 57.7, Shn3 inh set2 inconclusive | Jurkat NFkB conf inactive | Mdm2-MdmX conf 78.5 | Full FLuc ctr 49.9 | Gli-Sufu confirm 69.6 | Gli cytotox 26.4 | Wnt3a counter 78.7
C/C(=N\NC(=O)C1COc2ccccc2O1)c1ccccn1 (centres undefined)	Jurkat NFkB inh 72.9, Gli-Sufu antag 89.0 | Jurkat NFkB conf inactive | Gli-Sufu confirm 73.0 | Gli cytotox 44.3 | Wnt3a counter 52.8
CC1(c2ccc3ccccc3c2)NC(=O)N(CC(=O)N2CCN(Cc3ccc(C#N)cc3)CC2)C1=O (centres undefined)	Jurkat NFkB inh 57.9, Gli-Sufu antag 67.5, Shn3 inh set2 87.6, 697 NFkB inh 48.2 | Jurkat NFkB conf 67.7 | 697 NFkB conf 103.2 | Gli-Sufu confirm 71.5 | Gli cytotox inactive | Wnt3a counter 32.2
Cc1ccc(C(=O)c2cc([N+](=O)[O-])ccc2N2CCCCC2)c(C)c1	Mdm2 MdmX PPI 55, Jurkat NFkB inh 66, Gli-Sufu antag 59 | Jurkat NFkB conf 55 | Mdm2-MdmX conf 67 | Full FLuc ctr 125 | Gli-Sufu confirm 53 | Gli cytotox 60 | Wnt3a counter inactive
CC(C)(C)c1ccc(C(=O)O/N=C(\N)c2ccccn2)cc1	Mdm2 MdmX PPI 98, Jurkat NFkB inh 59, Gli-Sufu antag 86 | Jurkat NFkB conf 86 | Mdm2-MdmX conf 97 | Full FLuc ctr inactive | Gli-Sufu confirm 91 | Gli cytotox inactive | Wnt3a counter 102
CC(Nc1ncnc2ccccc12)c1ccccc1 (centres undefined)	Jurkat NFkB inh 50.2, Gli-Sufu antag 63.1, Shn3 inh set2 88.3 | Jurkat NFkB conf 62.7 | Gli-Sufu confirm 72.9 | Gli cytotox 34.4 | Wnt3a counter 41.0
CCN(CC)CCn1c(=N)n(CC(O)COc2cccc(C)c2)c2ccccc21 (centres undefined)	none
CN(C)CCCNS(=O)(=O)c1ccc(N2CCN(Cc3ccc4c(c3)OCO4)CC2)c([N+](=O)[O-])c1	Jurkat NFkB inh 62.4 | Jurkat NFkB conf inactive | Gli-Sufu confirm inactive | Gli cytotox inactive | Wnt3a counter inactive
COc1ccc(C(C(=O)NC2CCCCC2)N(C(=O)CCl)c2ccc(OC)cc2)cc1 (centres undefined)	Mdm2 MdmX PPI 100, Jurkat NFkB inh 93, Gli-Sufu antag 84, Shn3 inh set2 92, 697 NFkB inh 98 | Jurkat NFkB conf inactive | 697 NFkB conf 80 | Mdm2-MdmX conf 100 | Full FLuc ctr 50 | Gli-Sufu confirm inactive | Gli cytotox inactive | Wnt3a counter inactive
COc1cc(SC)ccc1C(=O)Nc1ccc(C)cc1	none | Jurkat NFkB conf inactive
Cc1ccc(/C(N)=N/OC(=O)Oc2ccccc2)cc1	none

Compound activity (PubChem)
